Data taken from PubChem BioAssay AID2685 (National Center for Advancing Translational Sciences (NCATS), 2010).
About 2,100 (0.66%) of roughly 320,000 compounds were called active. Not shown: some 53% with an inconclusive outcome. Calls follow the shape of the dose curve; as a rule, active = well fitted inhibition curve with a large enough effect in the signal ratio, with a control signal flat (not every such curve was filed as active); inconclusive = small, poorly fitted or top-dose-only effect, or effect the other way, or a change in a side signal; inactive = flat fitted curve, though single readings scatter; the % refers to the signal ratio. The list comes from a sample in which actives are over-represented; it also holds similar structures and randomly drawn compounds.

Experiment: qHTS Assay for Lipid Storage Modulators in Drosophila S3 Cells;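 as to cell number change: cells counted by Cell Tracker Red CMTPX staining in the red channel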
Settings: BODIPY lipid droplet fluorescence, 18-24 h, cells fed with added oleic acid; cell number change: measured here: cell count max response; series mostly up to 46.1 µM
Summary of the method: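 Drosophila S3 cells got compounds at several concentrations plus oleic acid (400 uM solution). Laser-scanning cytometry with 488 nm excitation read lipid droplets at 500-530 nm and cells at 575-640 nm. Percent activity was relative to 20 uM Triacsin C.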
Potency is read from the fitted curve at half-maximal effect.

Row | Compound | Potency | cell number change [%]
1 | Cn1c(N)c(C(=O)COC(=O)COc2ccccc2C#N)c(=O)n(C)c1=O | inactive | 
2 | Nc1c(C(=O)NCCc2ccccc2)nnn1Cc1ccc(Cl)cc1 | inactive | -16.5
3 | O=C(Nc1ccncc1)OCc1ccccc1 | inactive | -15
4 | O=C(Nc1ccc(F)cc1)N1CCN(c2nc3ccccc3s2)CC1 | 4.11 µM (active) | 
5 | O=C(NC1CC2CCCC(C1)N2C(=O)Nc1ccccc1)c1ccncc1 (stereo not drawn) | inactive | 23.5
6 | Cc1ccc(-n2c(SCc3cn4ccsc4n3)nc3ccccc3c2=O)cc1 | inactive | -7.5
7 | COc1ccc(NC(=O)COC(=O)C2CCC2)cc1Cl | inactive | 12.2
8 | CCC1Sc2ccc(S(=O)(=O)CCC(=O)Nc3ccc(OC(F)(F)F)cc3)cc2NC1=O (stereo not drawn) | inactive | 2.14
9 | CNC(=S)N/N=C/c1c(C(=O)OC)cnn1-c1ccc(F)cc1F | inactive | 9.07
10 | O=C(C1CCN(Cc2cccs2)CC1)N1CCN(Cc2ccc3c(c2)OCO3)CC1 | inactive | 20.4
11 | CSc1nnc(-c2ccncc2)n1CCCN1CCCC1=O | 0.731 µM (active) | -16.4
12 | CC(=O)Nc1cccc(NC(=O)C(C)N2c3cccc4cccc(c34)S2(=O)=O)c1 (stereo not drawn) | inactive | 20.8
13 | Cc1cc(NC(=O)c2cccs2)ncc1NC(=O)c1cccc(F)c1 | inactive | 0.447
14 | CCSc1nc2c(c(=O)[nH]c(=O)n2C)n1CC(O)COc1ccccc1 (stereo not drawn) | inactive | 
15 | CCOCCCNCC(=O)NC1(C)C2CCC(C2)C1(C)C (stereo not drawn) | 1.3 µM (active) | -12.8
16 | NS(=O)(=O)c1ccc(NC(=O)Nc2ccc(Cl)cc2)cc1 | inactive | -17.6
17 | Cc1ccccc1S(=O)(=O)Cc1ccc(C(=O)NC(C)c2ccccc2)o1 (stereo not drawn) | inactive | 
18 | CCOc1ccc(CCNC(=O)c2cc(C)nc3ccccc23)cc1OCC | inactive | 1.62
19 | Cc1nn(CC(=O)NCCc2ccc(Cl)cc2)c(=O)c2cccn12 | inactive | 14.2
20 | CCCCNC(=O)CN(c1cc(C(F)(F)F)ccc1Cl)S(C)(=O)=O | inactive | 5.68
21 | Cc1nnc(SCCN2C(=O)c3ccccc3C2=O)[nH]c1=O | inactive | -14.8

Row | Compound | Potency | cell number change [%]
22 | CC(C(=O)NC1=NCCS1)N1C(=O)C2CC=CCC2C1=O (stereo not drawn) | 29.1 µM (active) | -25.7
23 | C=CCOc1ccc(-c2nc3c(c(=O)[nH]c(=O)n3Cc3ccccc3)n2CCCOC)cc1 | inactive | 4.84
24 | Cc1nc2c(C(=O)N3CCOCC3)cnn2c(C)c1Cc1ccc(Cl)cc1 | inactive | -21.6
25 | Cc1ccc(-c2nn(-c3ccccc3)c3[nH]c(=O)c(CNCCN(C)C)cc23)cc1 | inactive | -8.5
26 | O=C(Oc1ccccc1/C=C\C(=O)c1cc2ccccc2o1)c1ccccc1 | 14.6 µM (active) | 
27 | CCC1CCCCN1CCCNC(=O)CCC(=O)N1CCOc2ccccc21 (stereo not drawn) | inactive | 10.7
28 | O=C(O)C1CCCCC1C(=O)NCCCc1ccccc1 (stereo not drawn) | inactive | -1.96
29 | CN(C)c1ccc(/C=N/NC(=O)c2nnn(-c3nonc3N)c2CN(C)c2ccccc2)cc1 | inactive | 24.5
30 | O=C1/C(=C/c2ccccc2F)SC(=S)N1CC(=O)N1CCCCC1c1cccnc1 (stereo not drawn) | 7.31 µM (active) | -0.951
31 | CCOC(=O)Cc1csc(NC(=O)c2ccc(F)cc2)n1 | inactive | 5.42
32 | O=C(Nc1ccccc1F)C1COc2ccccc2O1 (stereo not drawn) | inactive | 
33 | Nc1nonc1-n1nnc(C(=O)N/N=C/c2ccccc2Br)c1CN1CCCC1 | inactive | -1.9
34 | CCC(C)c1ccc(S(=O)(=O)Nc2cccnc2)cc1 (stereo not drawn) | inactive | -23.6
35 | COc1ccc(C)cc1NS(=O)(=O)c1ccc2c(c1)N(C(C)=O)CCO2 | inactive | 6.45
36 | Cc1cnc(C(=O)OCC(=O)NCCCc2ccccc2)cn1 | 5.17 µM (active) | -37.4
37 | N#Cc1c(Cl)nc(SCc2ccccc2)nc1-c1ccccc1 | inactive | -2.68
38 | O=C(CSc1nnc2c(Cl)cc(Cl)cn12)N1CCN(S(=O)(=O)c2ccccc2)CC1 | inactive | 0.68
39 | Cc1cccc(CNC(=O)c2cc(S(=O)(=O)N3CCOCC3)cn2C)c1 | inactive | 14.6
40 | CCSc1nnc(NC(=O)CSc2nnc(-c3c[nH]c4ccccc34)n2CC)s1 | inactive | 11.1
41 | COc1ccccc1N1CCN(C(=O)c2cc(C)oc2C)CC1 | inactive | 9.51
42 | O=C(Cc1ccc(F)cc1)NCCc1ccc(F)cc1 | inactive | -3.73

Row | Compound | Potency | cell number change [%]
43 | Cc1ccccc1CCN(C(=O)CN1C(=O)c2ccccc2S1(=O)=O)C(C(=O)NCC1CCCO1)c1ccncc1 (stereo not drawn) | inactive | -7.43
44 | O=S(=O)(c1ccccc1)N1CCN(C2CCN(Cc3ccccc3)CC2)CC1 | inactive | 9.59
45 | Cc1ccccc1NS(=O)(=O)c1ccc(NS(=O)(=O)c2cccs2)cc1 | inactive | 22.7
46 | CNc1cc(C)c(C#N)c2nc3ccccc3n12 | inactive | -18.9
47 | O=C(CC(Sc1ccc(Br)cc1)C(=O)O)c1ccc(F)cc1 (stereo not drawn) | inactive | -1.05
48 | CCn1nc(NS(=O)(=O)c2ccc(NC(C)=O)cc2)c2cc3ccccc3nc21 | inactive | -12.4
49 | CCN(CC)CCn1c(=N)n(CC(O)c2ccco2)c2ccccc21 (stereo not drawn) | inactive | 6.57
50 | Cc1ccc(N=Nc2c(O)c3ccccc3[nH]c2=O)c(S(=O)(=O)N(C)C)c1 | inactive | 7.5
51 | CCOc1ccccc1C(=O)N/N=C/c1coc2ccc(C)cc2c1=O | 10.3 µM (active) | -20.2
52 | Nc1cc(OC(=O)c2c(F)cccc2Cl)nn1S(=O)(=O)c1ccccc1 | 0.517 µM (active) | -4.17
53 | CC1CC(NC(=O)c2cc3c(=O)n4ccccc4nc3n2C)CC(C)(C)C1 (stereo not drawn) | 18.4 µM (active) | 3.3
54 | COc1ccccc1-[n+]1c(C)cc(/C=C2\Sc3ccccc3N2C)cc1C | 0.082 µM (active) | -16.5
55 | CCN1C(=O)[C@H]2[C@@H](c3ccc(-c4ccccc4)cc3)N[C@@](CC(C)C)(C(=O)OC)[C@H]2C1=O | inactive | 7.59
56 | COc1ccc(N2C(=O)[C@@H]3Cc4ccccc4CN3C2=O)cc1 | inactive | -10.6
57 | COc1ccc(C(=O)N/C(=C\c2cn(C)c3ccccc23)C(=O)N2CCN(C)CC2)cc1OC | inactive | 0.763
58 | O=C(CCCOc1ccc(Cl)cc1Cl)NCCc1nnc2ccccn12 | inactive | 33.2
59 | Nc1nc(CN2CCc3ccccc3C2)nc(Nc2ccccc2)n1 | inactive | 
60 | Cc1csc(NC(=O)CCS(=O)(=O)c2ccc(Br)cc2)n1 | inactive | 
61 | COc1ccc(-n2c(C)cc(C(=O)NC3CCCCC3)c2C)cc1 | inactive | -26.1
62 | Cc1cc(=O)n(C)c(=O)n1CCCCOc1cccc([N+](=O)[O-])c1 | inactive | 11.9
63 | Cc1sc2ncnc(SCC(=O)Nc3ccc(CN4CCCC4)cc3)c2c1C | inactive | 13.1
